IL-1B inflam inh – qHTS for Inhibitors of Inflammasome Signaling: IL-1-beta AlphaLISA Primary Screen; THP-1 LPS/ATP IL-1B secretion, AlphaLISA, 16 h; active compounds read low; activity change, % at 57.5 µM; actives 4.7% (n = 360,000); in the data active means activity change below about -50%; inconclusive means mostly about -30% to -49%
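THP-1 cells pretreated 1 hr with compounds (up to 57.5 uM final), then stimulated with LPS (250 ng/mL final) plus ATP (1.25 mM final); secreted IL-1B measured by AlphaLISA after 16 hr, decreased signal indicating inhibition.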
HT1080 IDH1KD tx – qHTS for induction of synthetic lethality in tumor cells producing 2HG: qHTS for the HT-1080-IDH1KD cell line | HT-1080 IDH1 knockdown viability, ATP luminescence, 48 h | Potency, µM (doses to about 46.1 µM), most hits filed as cytotoxic | actives 2% (n = 360,000) | AID 686971, 2013
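Using the IDH1-knockdown HT-1080 line run in the same batch and compound series as the NT line, viability after 48 h at 37 °C was determined by CellTiter-Glo luminescence and expressed as % activity.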
HT1080NT lethal – qHTS for induction of synthetic lethality in tumor cells producing 2HG: qHTS for the HT-1080-NT fibrosarcoma cell line; HT-1080-NT fibrosarcoma viability, CellTiter-Glo ATP luminescence, 48 h; Potency, µM (series often up to 46.1 µM), most hits filed as cytotoxic; actives 1.6% (n = 360,000); AID 686970, 2013;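 further: NT is the 2HG producing partner of a matched IDH1 knockdown line; nearly all actives have a fitted effect of over 55% in size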
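Toxicity toward the 2HG-producing NT line was scored as %Activity, normalised to DMSO and no-cell wells, from CellTiter-Glo luminescence after 48 hours' treatment.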
ELG1 repair inh – qHTS screen for small molecules that inhibit ELG1-dependent DNA repair in human embryonic kidney (HEK293T) cells expressing luciferase-tagged ELG1 | HEK293T ELG1-luciferase reporter, luminescence, 16 h; DNA damage induced by 5-fluorouridine | actives 2.3% (n = 330,000) | Potency, µM (titrated, usually from 46.1 µM), actives largely listed as inhibitors; further: nearly all actives have a fitted effect of over 55% in size
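Luminescence from the luciferase reporter, measured 30 min after ONE-Glo reagent at room temperature, was the read-out. Beforehand, 2,000 cells per well were exposed for 16 hr at 37 °C to 5-fluorouridine together with compound or vehicle.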
DT40 TDP1 no CPT – qHTS for Inhibitors of human tyrosyl-DNA phosphodiesterase 1 (TDP1): qHTS in cells in absence of CPT; DT40 Tdp1-/- hTDP1 cells, no CPT, ATP luminescence, 48 h; Potency, µM (highest dose often 46.2 µM), usual class: inhibitors; actives 15% (n = 420,000); AID 686978, 2013; further: nearly all actives have a fitted effect of over 55% in size
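Chicken DT40 Tdp1-/- cells complemented with human TDP1, screened without camptothecin (DMSO vehicle only), 400 cells/well. Compounds pin-transferred, cells incubated at 37 °C for at least 48 hr. Growth read as ATP-dependent luminescence (CellTiter-Glo, 30 min at RT).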
TDP1 cell CPT – qHTS for Inhibitors of human tyrosyl-DNA phosphodiesterase 1 (TDP1): qHTS in cells in presence of CPT; AID 686979, 2013; actives 12% (n = 420,000); Potency, µM (highest dose often 46.2 µM), actives largely listed as inhibitors; chicken DT40 Tdp1-/-;hTDP1 cells + 20 nM CPT, ATP luminescence, 48 h; further: nearly all actives have a fitted effect of over 55% in size
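Cell growth measured by CellTiter-Glo luminescence after a minimum 48 h, 37 C compound exposure with 20 nM CPT in Tdp1-knockout DT40 cells stably expressing hTDP1, seeded 400/well; qHTS titration format.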
Hits are given with their value; 0 = inactive; ? = inconclusive; - = no result given. Most compounds without a hit are left out; they make up all but 19% or so of the library. Unless noted, the call rests on the fitted dose curve; in most records, active means well fitted curve in the direction sought with a large enough effect; inconclusive means small, poorly fitted or top-dose-only effect, or another doubt; inactive means no such curve, though single readings can be large; an effect the other way counts as inactive or inconclusive.

SMILES	IL-1B inflam inh	HT1080 IDH1KD tx	HT1080NT lethal	ELG1 repair inh	DT40 TDP1 no CPT	TDP1 cell CPT
Cc1ccc(Cl)cc1N1CCN(C(c2ccc(C#N)cc2)c2nnnn2C2CCCC2)CC1 (stereo not given)	0	0	0	0	0	0
CC(CC(=O)Nc1ccc2c(c1)c(=O)n(C)n2-c1ccccc1F)c1ccccc1 (stereo not given)	0	4.11µM	7.31µM	-	5.8µM	6.51µM
Cc1ccc(C(=O)N/N=C/c2nc3ccccc3n2C)cc1	0	10µM	8.9µM	?	18µM	?
CCOC(=O)CN(C(=O)CSc1nnc2c(n1)[nH]c1c(C)cc(C)cc12)c1ccccc1	-	-	-	16µM	-	-
Clc1cccc(Cl)c1C[n+]1cccc2ccccc21	0	?	?	-	2.06µM	2.06µM
O=C(Cn1cc(C(F)(F)F)ccc1=O)Nc1ccc2c(c1)OCO2	0	0	0	-	0	0
CCOC(=O)CNC(=O)CSc1nc2cccnc2n1C	0	0	0	0	0	0
COCCN1C[C@@H](CO)O[C@@H](n2cnc3c(NC4CCCC4)ncnc32)C1	0	0	0	-	0	0
CCC(CC)C(C(=O)NCc1ccccc1)N1CCN(c2cccc(C)c2C)CC1 (stereo not given)	0	0	0	-	5.8µM	6.51µM
OCCN1CCN(Cc2ccc3c(c2)CN(Cc2cnc(-c4ccccc4)s2)CCO3)CC1	-	-	-	-	0	0
CCOC(=O)C1=C(CS(=O)(=O)c2ccc(F)cc2)NC(=O)NC1c1ccc(OCC)c(OC)c1 (stereo not given)	-	-	-	-	?	0
COc1ccc2[nH]c(-c3ccccc3)cc2c1	0	0	0	?	0	0
O=[N+]([O-])c1ccc2oc(/C=C/c3ccc(O)cc3)nc2c1	0	0	0	-	?	0
CN1C(=O)/C(=N/OC(=O)c2ccccc2)c2ccccc21	0	0	0	?	11.6µM	7.31µM
CC1CCN(S(=O)(=O)c2ccc(C(=O)Nc3nnc(C4=COCCO4)o3)cc2)CC1	0	?	0	?	?	23.1µM
COc1ccc(-c2nn3c(=O)c(C)nnc3s2)cc1	0	0	0	?	0	0
CCCCOC(=O)/C(C#N)=C/c1ccc(-c2ccc(Br)cc2)o1	-	-	-	-	0	0
Cc1cc(/C=N\NC(=O)c2cccs2)c(C)n1-c1ccc2ncccc2c1	0	0	0	?	10µM	13µM
CC(=O)Nc1ccc(C(=O)N2CCCCC2c2cc(C(=O)N3CCOCC3)no2)cc1 (stereo not given)	0	0	0	-	0	0
COC(=O)COc1cccc(NS(=O)(=O)c2cccc([N+](=O)[O-])c2)c1	-194	0	0	0	0	0
Cc1ccc(CNC(=O)C2CCCN(c3ncnc4c3nc3n4CCCCC3)C2)cc1 (stereo not given)	0	0	0	0	9.2µM	?
CCOc1cc(N2CCOCC2)c(OCC)cc1NC(=O)c1c(C)noc1C	0	0	0	0	0	0
Cc1ccc(F)cc1-c1nc(NC(C)C)nc2cc(-c3ccccc3)sc12	?	?	0	-	18µM	?
NC(=O)C1CCN(C2=C(NS(=O)(=O)c3ccc(Br)cc3)C(=O)c3ccccc3C2=O)CC1	0	?	?	0	18µM	23µM
CCN(CC)C(=O)CSc1nnc(-c2cc3ccccc3cc2O)n1CC	0	0	0	?	9.2µM	0.92µM
SMILES	IL-1B inflam inh	HT1080 IDH1KD tx	HT1080NT lethal	ELG1 repair inh	DT40 TDP1 no CPT	TDP1 cell CPT
COc1ccccc1NS(=O)(=O)c1cc(NC(=O)Nc2ccccc2)ccc1N1CCCCC1	0	0	0	?	18µM	18µM
CCCNC(=O)C1(C)CCN(C(=O)c2ccc3c(c2)CCO3)C1 (stereo not given)	0	0	0	-	0	?
COC(=O)c1ccc(CNC(=O)C2CCC(=O)N(CCc3ccccn3)C2)cc1 (stereo not given)	0	0	0	-	0	0
CCC(=O)N1CCc2cc(S(=O)(=O)CCC(=O)Nc3ccc(Cl)c(C(F)(F)F)c3)ccc21	-	-	-	-	8.2µM	16µM
COc1cc(N)c(Cc2nccc3cc(OC)c(OC)cc23)cc1OC	0	0	0	?	?	?
O=[N+]([O-])c1ccc(O)c(C2CCCCC2)c1	?	16.4µM	14.6µM	-	?	?
Cn1nc(C(C)(C)C)cc1N1C(=O)CCC1(C)C(=O)NC1CCCC1 (stereo not given)	0	0	0	-	0	0
O=S(=O)(NCCc1ccccc1)c1ccc(N2CCCCS2(=O)=O)cc1	-	-	-	-	23µM	18µM
COc1cccc(NC(=O)c2c(C(=O)Nc3ccccc3)sc3nc(C)cc(=O)n23)c1	-	-	-	-	0	0
CN(C)c1ccc(S(=O)(=O)NCC(=O)NCCC2=CCCCC2)cc1[N+](=O)[O-]	0	0	0	0	0	0
COc1ccc(N2CCN(C(=O)c3ccccc3NC(=O)c3ccccc3)CC2)cc1	0	0	0	0	0	0
CCn1cc2c(n1)-c1c(oc(C(=O)Nc3ccc(Br)cc3F)c1C)CC2	-	-	-	-	21µM	?
CCc1nc2cccnc2n1-c1ccc(CC(=O)NC(C)CC)cc1 (stereo not given)	0	0	0	0	0	0
O=C(Nc1cccc2ncccc12)c1ccc([N+](=O)[O-])o1	-93	15µM	16µM	?	16µM	12µM
CC(NC(=O)CN(C)CC(=O)Nc1ccc(Cl)cc1)c1ccc(F)cc1 (stereo not given)	?	0	0	?	18.4µM	?
Cc1ccc(SCc2nc(-c3ccc(C(=O)NCC(C)c4ccccc4)cc3)oc2C)cc1 (stereo not given)	-	-	-	-	6.5µM	8.2µM
CCC(=O)NC(c1ccco1)c1cc(Cl)c2cccnc2c1O (stereo not given)	0	3.66µM	?	0	3.66µM	?
Cc1cc(O)ccc1Nc1nc(-c2cccs2)cs1	-84.1	?	0	?	0	0
O=C(Nc1cccc2[nH]ncc12)c1ccc(F)cc1	0	0	0	?	7.31µM	?
CC(C)Cc1ccc(S(=O)(=O)NCc2nc3cccnc3n2Cc2ccccc2)cc1	-	-	-	-	18µM	?
CCN1C(=O)C(=Cc2cccc(OC)c2Oc2ccc([N+](=O)[O-])cc2[N+](=O)[O-])SC1=S	-95	3.3µM	2.6µM	?	1.5µM	1.5µM
O=C(Nc1cc(C(F)(F)F)ccc1N1CCOCC1)C1Cc2ccccc2CN1C(=O)c1ccco1 (stereo not given)	0	0	0	0	?	16.4µM
CN(C)c1c(Br)cc(C=O)cc1Br	-	-	-	-	0	0
NC1=C(Cl)C(=O)c2ccc(S(N)(=O)=O)cc2C1=O	-98	6.5µM	8.2µM	-	0.46µM	0.41µM
O=c1oc2ccccc2c(NC2CCCCC2)c1NS(=O)(=O)c1ccc(F)cc1	0	0	0	0	?	?
CCCCCSc1nnc2c(n1)OC(c1cccn1C)N(C(C)=O)c1ccccc1-2 (stereo not given)	-74	0	0	0	0	0
